Reference: PubChem BioAssay (EPA / NIEHS)
Some compounds were tested as several samples or in several runs, with calls that do not always agree. Activity calls are given as the source filed them. The calls were made as follows: active = hit-call score of the fitted dose curve at least 0.9, where 1 is the maximum; inactive = score below 0.9.

Target: Aryl hydrocarbon receptor (Homo sapiens) (UniProt P35869)
Test: ATG_Ahr_CIS: Attagene CIS-FACTORIAL HepG2 Assay for human Aryl Hydrocarbon Receptor (Ahr) (AID 2282930)
Details: HepG2 AhR cis-factorial reporter transcription; actives raise or lower the signal
Description: ATG_CIS is a cell-based, multiplexed-readout assay that uses HepG2, a human liver cell line, with measurements taken at 24 hours after chemical dosing in a 24-well plate.ATG_Ahr_CIS is one of 52 assay component(s) measured or calculated from the ATG_CIS assay. It is designed to make measurements of mRNA induction, a form of inducible reporter, as detected with fluorescence intensity signals by Reverse transcription polymerase chain reaction (RT-PCR) and Capillary electrophoresis technology.Data from the assay component ATG_Ahr_CIS was analyzed into 1 assay endpoint. This assay endpoint, ATG_Ahr_CIS, was analyzed with bidirectional fitting relative to DMSO as the negative control and baseline of activity. Using a type of inducible reporter, measures of mRNA for gain or loss-of-signal activity can be used to understand the reporter gene at the transcription factor-level as they relate to the gene AHR. Furthermore, this assay endpoint can be referred to as a primary readout, because this assay has produced multiple assay endpoints where this one serves a reporter gene function. To generalize the intended target to other relatable targets, this assay endpoint is annotated to the dna binding intended target family, where the subfamily is basic helix-loop-helix protein.
Human liver HepG2 cells are transiently transfected with multiple reporter transcription units (MRTUs) in 6-well plates using FuGene 6 reagent (Roche; 3 ml FuGene/1 mg DNA). The MRTU constructs are regulated by a cis-regulating element (promoter). […] A major difference between the CIS and TRANS system is that in CIS activities of endogenous TFs are measured, whereas the TRANS assay evaluates changes in activities of exogenous, chimeric NR-Gal4 proteins. […] At the end of 24 hour incubation, total RNA was isolated using TriZol reagent (Invitrogen). The isolated RNA is then reverse-transcribed using oligo(dT) primer and Mo-MLV reverse transcriptase (Invitrogen) with DNAse I (Ambion) treatment for 30 min. The one-tenth of the produced cDNA was amplified by PCR using Taq DNA polymerase (Invitrogen) and two reporter sequence-specific primers. The PCR products were fluorescently labeled by primer extension with 6-arboxyfluorescein (6-FAM) 5'-labeled reporter sequence-specific primer (2 min at 95 C, 20 s at 68 C and 10 min at 72 C) and these products were digested with 5U of HpaI (New England Biolabs) for 2h at 37 C. […] The raw capillary electrophoresis data was processed using Attagraph software (Attagene).

Aryl hydrocarbon receptor (Homo sapiens), sequence (P35869 whole entry, looked up): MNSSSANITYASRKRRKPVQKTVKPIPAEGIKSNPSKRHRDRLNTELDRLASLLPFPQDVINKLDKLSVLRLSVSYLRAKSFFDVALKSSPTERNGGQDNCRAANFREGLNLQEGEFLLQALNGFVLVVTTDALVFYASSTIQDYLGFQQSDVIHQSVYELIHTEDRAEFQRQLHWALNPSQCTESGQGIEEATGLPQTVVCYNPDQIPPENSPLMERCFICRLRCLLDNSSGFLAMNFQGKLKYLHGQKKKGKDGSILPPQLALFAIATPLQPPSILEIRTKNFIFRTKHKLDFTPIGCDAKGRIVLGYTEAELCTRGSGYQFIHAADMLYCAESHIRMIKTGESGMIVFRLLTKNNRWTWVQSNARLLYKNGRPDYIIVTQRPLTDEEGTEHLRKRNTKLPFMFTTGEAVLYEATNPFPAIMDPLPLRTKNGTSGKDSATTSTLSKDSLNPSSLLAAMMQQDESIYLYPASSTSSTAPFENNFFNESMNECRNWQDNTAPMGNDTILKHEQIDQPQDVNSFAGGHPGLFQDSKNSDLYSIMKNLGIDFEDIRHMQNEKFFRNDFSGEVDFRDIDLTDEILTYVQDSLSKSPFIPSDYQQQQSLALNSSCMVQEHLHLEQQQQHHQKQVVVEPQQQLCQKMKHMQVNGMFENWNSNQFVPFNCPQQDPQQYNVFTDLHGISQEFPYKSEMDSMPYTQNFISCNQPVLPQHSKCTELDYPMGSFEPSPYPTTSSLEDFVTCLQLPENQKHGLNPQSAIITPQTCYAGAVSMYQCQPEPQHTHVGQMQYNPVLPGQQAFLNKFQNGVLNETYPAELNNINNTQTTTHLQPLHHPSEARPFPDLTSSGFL

| SMILES | outcome | AC50 |
| --- | --- | --- |
| CCNc1nc(NCC)nc(SC)n1 | inactive |  |
| c1ccc2sc(SNC3CCCCC3)nc2c1 |  | 4.84 µM (active) |
| O=[N+]([O-])c1c2ccccc2cc2ccccc12 | inactive |  |
| CC(C)(C)c1cc([N+](=O)[O-])cc(C(C)(C)C)c1O | inactive |  |
| C=CCc1ccccc1O | inactive |  |
| CCN(CC)C(=O)C(Cl)=C(C)OP(=O)(OC)OC | inactive |  |
| OCCCCO | inactive |  |
| CCCCCCCCCCBr | inactive |  |
| O=C(O)c1cc(I)cc(I)c1I |  | 40.8 µM (active) |
| O=S1OC[C@@H]2[C@H](CO1)[C@]1(Cl)C(Cl)=C(Cl)[C@@]2(Cl)C1(Cl)Cl (stereo not given in full) | inactive |  |
| C=CC(=O)NC(C)(C)CC(C)=O | inactive |  |
| CCOP(=S)(OCC)SCS(=O)(=O)C(C)(C)C | inactive |  |
| CCCCCCCCCCCCBr | inactive |  |
| N#Cc1ccccc1Cl | inactive |  |
| CCCCCCCCCCCCN(C)C | inactive |  |
| CC(C)[N+](=O)[O-] | inactive |  |
| CCCCOC(=O)COC(=O)c1ccccc1C(=O)OCCCC | inactive |  |
| O=C(CCl)NCO | inactive |  |
| CCCSP(=S)(OCC)Oc1ccc(SC)cc1 (stereo not given) | inactive |  |
| O=C(O)CC(O)(CC(=O)O)C(=O)O | inactive |  |

| SMILES | outcome | AC50 |
| --- | --- | --- |
| N#Cc1cccnc1 | inactive |  |
| c1ccc(-c2cccc(-c3ccccc3)c2)cc1 |  | 21.9 µM (active) |
| Cc1cc(Cl)ccc1OCCCC(=O)O | inactive |  |
| Nc1ccc(-c2ccccc2)cc1 | inactive |  |
| C=CC(=O)[O][Sn]([CH2]CCC)([CH2]CCC)[CH2]CCC |  | 0.704 µM (active) |
| O=C(NC(=O)c1c(F)cccc1F)Nc1cc(Cl)c(F)c(Cl)c1F | inactive |  |
| Clc1cnc(Oc2ccc(Oc3ncc(Cl)cc3Cl)cc2)c(Cl)c1 |  | 5.93 µM (active) |
| OC(c1ccc(Cl)cc1)(c1ccc(Cl)cc1)c1cccnc1 | inactive |  |
| CNC(=O)N(C)c1nc2ccccc2s1 |  | 1.08 µM (active) |
| CNC(=O)O/N=C/C(C)(C)S(C)(=O)=O | inactive |  |
| CCN(N=O)C(N)=O | inactive |  |
| NNCCO |  | 25.7 µM (active) |
| CN(C)CCN(C)C | inactive |  |
| ClCc1ccccc1Cl | inactive |  |
| COc1ccccc1N | inactive | 78.3 µM (active) |
| CN(C)c1ccc(N=O)cc1 |  | 8.04 µM (active) |
| Cc1ccccc1OP(=O)(Oc1ccccc1C)Oc1ccccc1C | inactive |  |
| O=C(O)COc1cc(Cl)c(Cl)cc1Cl | inactive |  |
| CC(C)(c1ccc(O)c(-c2ccccc2)c1)c1ccc(O)c(-c2ccccc2)c1 | inactive |  |
